From the supplement of paper PMC10849652
About 7,900 targets were measured; listed, in parts, are those with a hit and a random draw of the rest. About 0.6% of all pairs of compound and target were hits.

Legend:
Test in all cases: log2 fold change, soluble protein after heating vs DMSO (PISA); higher = thermal stabilisation; K562 cells, 10 uM, 30 min; active = over 0.2 and 3.5 SD of the protein, either way, in both replicates (recomputed)
[1] = compound: C#Cc1cccc(Nc2ncnc3cc(OCCOC)c(OCCOC)cc23)c1 [erlotinib]
Method in brief: (§1)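 Aliquots of K562 cells (2×10^6 cells/mL) treated with 10 μM compound for 30 min were heated for 3 min over 48°C-58°C. After pooling and extraction in PBS with 0.5% NP-40 at 4°C, soluble protein from a 21,000xg, 90 min spin was quantified by TMTpro 16plex LC-MS/MS with channel sums equalised. Thermal stability is expressed against control samples, from duplicates, as a log2 fold change.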

[2] = compound: C/C(=N\NC(=O)C1=CC(=CC=C1)S(=O)(=O)N2CCOCC2)/C3=C(C=CC(=C3)Cl)O
Method in brief: as §1

[3] = compound: C1=CC(=CC=C1C2=NC3=C(N2)C=C(C=C3)C(=O)N)OC4=CC=C(C=C4)Cl
Method in brief: as §1

[4] = compound: C1=CC2=C(C=CC(=C2)/C=C\3/C(=O)NC(=NCC4=CC=CS4)S3)N=C1
Method in brief: as §1

[5] = compound: C1=CC2=NC=CN=C2C=C1/C=C/3\C(=O)NC(=O)S3
Method in brief: as §1

[6] = compound: C1=CC=C2C(=C1)C3=NNC4=CC=CC(=C43)C2=O
Method in brief: as §1

[7] = compound: C1=CC=C(C=C1)C2=NC(=C(N2)C3=CC=NC=C3)C4=CC(=C(C=C4)Cl)O
Method in brief: as §1

[8] = compound: C1=CC(=C(C=C1Cl)C2=NC3=NC=CN=C3C(=N2)NC4=CC=NC=C4)F
Method in brief: as §1

[9] = compound: C1CCN(C1)C(=O)NC2=CC=CC(=C2)NC3=NC=C(C(=N3)NCCC4=CN=CN4)Br
Method in brief: as §1

[10] = compound: C1CN(CCC1(CC2=CC=C(C=C2)Cl)N)C3=NC=NC4=C3C=CN4
Method in brief: as §1

Measured: log2 fold change

ARMC8 isoform 6 (UniProt Q8IUR7)
inactive: [1] -0.145 | [2] 0.081 | [3] -0.168 | [4] -0.075 | [5] 0.078 | [6] -0.067

BDH2 (UniProt Q9BUT1)
Chain of UniProt Q9BUT1 (Q9BUT1 whole entry, looked up): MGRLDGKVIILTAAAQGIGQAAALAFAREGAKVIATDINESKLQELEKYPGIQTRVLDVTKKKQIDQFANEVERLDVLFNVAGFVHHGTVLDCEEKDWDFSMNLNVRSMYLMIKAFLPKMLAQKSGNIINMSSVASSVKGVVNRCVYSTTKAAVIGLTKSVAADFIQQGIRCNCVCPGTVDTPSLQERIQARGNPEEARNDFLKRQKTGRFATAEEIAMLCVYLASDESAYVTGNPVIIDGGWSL
inactive: [1] -0.003 | [2] 0.204 | [3] 0.184 | [4] -0.031 | [5] -0.005 | [7] 0.085 | [6] 0.103

ACSL6 isoform 1 (UniProt Q9UKU0)
inactive: [1] -0.066 | [8] 0.02 | [3] 0.025 | [5] -0.083 | [7] -0.061 | [9] -0.03 | [10] 0.04

ATP6V0A1 (UniProt Q93050)
inactive: [5] 0.187

BRAF, A0A2R8Y8E0
inactive: [1] 0.073 | [2] 0.15 | [3] 0.083 | [4] -0.248 | [6] -0.047 | [9] -0.235 | [10] -0.26
active: [7] -0.987

AARSD1 (UniProt Q9BTE6)
Chain of UniProt Q9BTE6 (Q9BTE6 whole entry, looked up): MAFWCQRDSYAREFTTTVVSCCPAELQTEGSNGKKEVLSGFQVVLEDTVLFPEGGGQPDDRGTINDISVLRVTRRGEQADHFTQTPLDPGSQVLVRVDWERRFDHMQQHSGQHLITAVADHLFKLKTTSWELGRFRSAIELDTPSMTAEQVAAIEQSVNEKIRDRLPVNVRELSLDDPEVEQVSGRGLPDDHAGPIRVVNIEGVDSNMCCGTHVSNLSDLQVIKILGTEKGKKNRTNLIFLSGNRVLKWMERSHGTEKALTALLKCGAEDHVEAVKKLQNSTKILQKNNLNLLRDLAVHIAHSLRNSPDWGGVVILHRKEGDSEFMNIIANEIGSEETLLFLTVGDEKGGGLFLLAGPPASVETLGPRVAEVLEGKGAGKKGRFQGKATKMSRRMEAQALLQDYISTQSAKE
inactive: [1] 0.131 | [2] -0.415 | [3] 0.054 | [4] -0.063 | [5] -0.117 | [6] 0.197

AKNA (UniProt Q7Z591)
inactive: [1] -0.147 | [3] 0.195

ADD3 isoform 2 (UniProt Q9UEY8)
inactive: [2] 0.171 | [8] -0.049 | [4] 0.057 | [7] 0.009 | [6] 0.047 | [9] -0.016 | [10] 0.034

APOH (UniProt P02749)
inactive: [1] -0.214 | [2] -0.028 | [3] 0.051 | [4] -0.026 | [5] 0.069 | [7] -0.1 | [6] -0.092 | [9] 0.188 | [10] 0.09

BRD2 isoform 2 (UniProt P25440)
inactive: [1] -0.552 | [3] 0.204 | [4] -0.073 | [5] 0.367 | [6] 0.137 | [9] -0.08 | [10] -0.002

ALDH2 isoform 2 (UniProt P05091)
inactive: [2] -0.197 | [8] -0.106 | [4] 0.6 | [5] 0.07 | [7] -0.263 | [6] 0.131 | [9] 0.208 | [10] 0.032

AUH (UniProt Q13825)
inactive: [1] 0.155 | [2] 0.042 | [3] -0.035 | [4] -0.122 | [5] 0.112 | [7] 0.039 | [6] 0.065 | [9] -0.028 | [10] 0.059

BRMS1 (UniProt Q9HCU9)
Chain of UniProt Q9HCU9 (Q9HCU9 whole entry, looked up): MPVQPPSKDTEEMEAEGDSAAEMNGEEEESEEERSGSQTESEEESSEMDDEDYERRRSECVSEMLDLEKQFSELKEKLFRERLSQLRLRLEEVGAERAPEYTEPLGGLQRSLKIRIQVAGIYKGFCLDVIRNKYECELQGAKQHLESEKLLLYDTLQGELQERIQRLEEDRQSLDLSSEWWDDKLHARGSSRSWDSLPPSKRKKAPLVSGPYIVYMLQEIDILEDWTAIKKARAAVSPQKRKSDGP
active: [2] -0.656
inactive: [8] 0.075 | [4] 0.09 | [6] -0.041 | [9] 0.024 | [10] 0.119

BAIAP2 isoform 4 (UniProt Q9UQB8)
inactive: [9] -0.16 | [10] -0.048

ANK2 (UniProt Q01484)
inactive: [1] -0.089 | [2] -0.173 | [3] -0.028 | [4] 0.325 | [5] -0.059 | [7] 0.011 | [6] -0.031 | [9] -0.126 | [10] -0.131

APH1A (UniProt Q96BI3)
inactive: [1] 0 | [2] -0.046 | [3] 0.052 | [4] 0.073 | [5] 0.048 | [6] -0.09 | [9] -0.188 | [10] 0.071

ARFIP1 isoform 2 (UniProt P53367)
Chain of UniProt P53367 (P53367 whole entry, looked up): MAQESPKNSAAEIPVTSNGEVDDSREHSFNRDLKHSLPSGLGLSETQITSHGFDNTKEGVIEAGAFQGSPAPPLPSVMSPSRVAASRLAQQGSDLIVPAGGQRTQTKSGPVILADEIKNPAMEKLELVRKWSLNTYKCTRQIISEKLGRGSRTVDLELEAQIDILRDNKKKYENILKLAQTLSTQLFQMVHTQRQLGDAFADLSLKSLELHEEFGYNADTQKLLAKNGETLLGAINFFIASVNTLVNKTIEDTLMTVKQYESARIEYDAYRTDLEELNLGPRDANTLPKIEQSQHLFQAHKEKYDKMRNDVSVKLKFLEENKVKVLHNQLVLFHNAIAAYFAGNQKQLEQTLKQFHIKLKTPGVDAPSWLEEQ
inactive: [1] 0.106 | [8] -0.064 | [3] -0.051 | [5] -0.06

ARHGAP4 isoform 2 (UniProt P98171)
inactive: [1] 0.042 | [2] -0.338 | [3] 0.033 | [4] 0.121 | [5] -0.209 | [7] -0.016 | [6] -0.061 | [9] -0.117 | [10] 0.015

ADD1 isoform 4 (UniProt P35611)
inactive: [8] 0.169 | [5] -0.019

ADPRH (UniProt P54922)
inactive: [1] -0.021 | [8] -0.047 | [3] -0.047 | [5] 0.008 | [7] -0.011 | [9] 0.141 | [10] -0.065

BAP18 isoform 3 (UniProt Q8IXM2)
Chain of UniProt Q8IXM2 (Q8IXM2 whole entry, looked up): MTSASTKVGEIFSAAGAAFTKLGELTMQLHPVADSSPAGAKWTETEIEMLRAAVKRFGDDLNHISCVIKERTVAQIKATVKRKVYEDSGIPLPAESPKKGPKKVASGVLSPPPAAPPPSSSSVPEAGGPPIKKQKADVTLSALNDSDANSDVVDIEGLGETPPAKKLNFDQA
inactive: [1] 0.02 | [3] -0.146 | [9] -0.039 | [10] -0.015

AUNIP isoform 2 (UniProt Q9H7T9)
Chain of UniProt Q9H7T9 (Q9H7T9 whole entry, looked up): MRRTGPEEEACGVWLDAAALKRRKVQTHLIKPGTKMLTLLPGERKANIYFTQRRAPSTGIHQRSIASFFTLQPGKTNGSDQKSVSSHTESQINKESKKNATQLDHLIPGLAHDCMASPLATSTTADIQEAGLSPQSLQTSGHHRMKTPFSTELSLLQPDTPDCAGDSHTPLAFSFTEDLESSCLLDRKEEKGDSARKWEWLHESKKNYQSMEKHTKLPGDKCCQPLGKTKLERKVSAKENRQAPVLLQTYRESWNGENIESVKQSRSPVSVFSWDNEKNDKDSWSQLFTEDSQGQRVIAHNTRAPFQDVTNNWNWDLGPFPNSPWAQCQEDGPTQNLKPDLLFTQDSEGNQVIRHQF
inactive: [1] -0.023 | [2] 0.066 | [3] 0.297 | [4] 0.083 | [6] 0.027 | [9] 0.041 | [10] 0.066

AP2M1 (UniProt C9JTK4)
inactive: [2] -0.114 | [8] 0.036 | [4] 0.322 | [5] 0.172 | [6] -0.12 | [9] 0.084 | [10] -0.065

ANGEL1 (UniProt Q9UNK9)
Chain of UniProt Q9UNK9 (Q9UNK9 whole entry, looked up): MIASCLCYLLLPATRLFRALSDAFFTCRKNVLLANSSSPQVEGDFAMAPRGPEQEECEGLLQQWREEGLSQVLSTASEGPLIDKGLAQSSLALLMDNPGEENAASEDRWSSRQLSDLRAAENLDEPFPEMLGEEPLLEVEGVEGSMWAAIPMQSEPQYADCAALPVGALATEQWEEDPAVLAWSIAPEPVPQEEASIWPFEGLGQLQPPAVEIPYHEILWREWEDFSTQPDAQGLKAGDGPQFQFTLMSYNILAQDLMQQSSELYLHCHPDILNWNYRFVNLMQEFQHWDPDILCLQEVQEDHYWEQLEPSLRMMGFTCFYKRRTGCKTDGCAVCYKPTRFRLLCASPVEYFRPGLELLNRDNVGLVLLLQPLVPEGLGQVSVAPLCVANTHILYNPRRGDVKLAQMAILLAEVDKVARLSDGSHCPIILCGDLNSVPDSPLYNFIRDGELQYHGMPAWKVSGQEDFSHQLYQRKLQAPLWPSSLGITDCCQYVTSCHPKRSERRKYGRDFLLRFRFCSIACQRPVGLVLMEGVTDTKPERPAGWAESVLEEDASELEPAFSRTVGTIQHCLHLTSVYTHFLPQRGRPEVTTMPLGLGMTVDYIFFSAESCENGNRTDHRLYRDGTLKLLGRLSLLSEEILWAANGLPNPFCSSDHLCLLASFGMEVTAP
inactive: [5] 0.161 | [7] -0.107 | [9] -0.149 | [10] 0.092

AZI2 (UniProt Q9H6S1)
Chain of UniProt Q9H6S1 (Q9H6S1 whole entry, looked up): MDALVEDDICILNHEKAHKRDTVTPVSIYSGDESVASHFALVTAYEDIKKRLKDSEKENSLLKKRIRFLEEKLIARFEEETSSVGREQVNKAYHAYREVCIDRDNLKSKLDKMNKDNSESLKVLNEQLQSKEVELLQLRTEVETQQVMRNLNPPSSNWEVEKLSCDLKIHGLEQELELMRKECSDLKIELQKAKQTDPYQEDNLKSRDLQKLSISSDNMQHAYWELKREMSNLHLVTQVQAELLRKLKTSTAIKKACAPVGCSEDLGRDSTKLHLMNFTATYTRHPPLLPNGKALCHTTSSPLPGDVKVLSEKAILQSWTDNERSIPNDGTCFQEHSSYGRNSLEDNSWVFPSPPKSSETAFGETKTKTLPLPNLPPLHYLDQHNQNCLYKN
inactive: [1] -0.039 | [3] -0.211 | [5] 0.009 | [7] -0.012 | [9] -0.025 | [10] 0.04

ABITRAM (UniProt Q9NX38)
Chain of UniProt Q9NX38 (Q9NX38 whole entry, looked up): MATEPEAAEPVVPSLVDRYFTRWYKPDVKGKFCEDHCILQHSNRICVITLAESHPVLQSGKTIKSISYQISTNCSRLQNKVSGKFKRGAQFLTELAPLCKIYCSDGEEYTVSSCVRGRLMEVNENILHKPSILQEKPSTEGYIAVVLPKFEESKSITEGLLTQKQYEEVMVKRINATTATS
inactive: [2] 0.084 | [8] 0.029 | [4] 0.018 | [5] 0.023 | [7] -0.05 | [6] 0.034 | [9] -0.037 | [10] 0.018

ARRDC1 (UniProt Q8N5I2)
Chain of UniProt Q8N5I2 (Q8N5I2 whole entry, looked up): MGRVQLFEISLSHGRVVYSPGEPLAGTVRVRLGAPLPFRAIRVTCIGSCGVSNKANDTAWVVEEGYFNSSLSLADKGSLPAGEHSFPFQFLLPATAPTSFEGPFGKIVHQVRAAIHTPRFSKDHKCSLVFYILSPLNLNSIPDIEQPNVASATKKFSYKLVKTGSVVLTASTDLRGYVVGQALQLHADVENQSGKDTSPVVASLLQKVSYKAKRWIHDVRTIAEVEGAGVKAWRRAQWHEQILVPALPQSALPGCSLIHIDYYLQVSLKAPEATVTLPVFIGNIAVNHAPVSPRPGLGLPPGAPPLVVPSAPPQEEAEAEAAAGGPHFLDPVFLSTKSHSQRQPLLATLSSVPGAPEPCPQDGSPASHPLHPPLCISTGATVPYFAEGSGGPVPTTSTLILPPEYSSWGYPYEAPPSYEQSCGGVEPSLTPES
inactive: [1] -0.079 | [8] -0.075 | [3] 0.038 | [5] -0.05 | [7] 0.042 | [9] -0.03 | [10] -0.066

ADAMTS5 (UniProt Q9UNA0)
Chain of UniProt Q9UNA0 (Q9UNA0 whole entry, looked up): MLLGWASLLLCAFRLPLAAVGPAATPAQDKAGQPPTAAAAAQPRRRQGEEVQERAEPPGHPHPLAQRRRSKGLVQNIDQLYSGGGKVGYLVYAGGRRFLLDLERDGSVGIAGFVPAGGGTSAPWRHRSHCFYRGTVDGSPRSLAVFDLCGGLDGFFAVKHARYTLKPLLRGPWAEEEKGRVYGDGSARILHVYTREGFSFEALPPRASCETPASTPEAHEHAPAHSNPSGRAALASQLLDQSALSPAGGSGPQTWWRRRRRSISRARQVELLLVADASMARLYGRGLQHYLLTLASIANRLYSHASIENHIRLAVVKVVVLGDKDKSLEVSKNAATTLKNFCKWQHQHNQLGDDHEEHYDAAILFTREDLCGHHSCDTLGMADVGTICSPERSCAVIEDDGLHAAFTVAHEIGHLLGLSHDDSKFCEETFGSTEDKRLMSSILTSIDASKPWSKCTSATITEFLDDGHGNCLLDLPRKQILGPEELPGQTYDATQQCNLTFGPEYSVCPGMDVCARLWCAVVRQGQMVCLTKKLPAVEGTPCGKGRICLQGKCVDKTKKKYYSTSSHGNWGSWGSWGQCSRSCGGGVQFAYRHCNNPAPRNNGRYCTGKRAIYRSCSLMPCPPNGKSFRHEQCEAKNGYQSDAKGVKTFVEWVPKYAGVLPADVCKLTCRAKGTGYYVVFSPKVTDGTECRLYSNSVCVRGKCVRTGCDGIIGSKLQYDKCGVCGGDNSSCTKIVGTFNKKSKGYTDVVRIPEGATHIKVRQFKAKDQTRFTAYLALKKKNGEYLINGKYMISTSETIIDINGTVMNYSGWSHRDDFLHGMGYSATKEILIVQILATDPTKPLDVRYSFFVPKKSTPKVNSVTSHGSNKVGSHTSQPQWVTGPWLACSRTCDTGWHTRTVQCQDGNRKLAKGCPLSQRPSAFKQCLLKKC
inactive: [1] 0.186 | [3] -0.124 | [4] 0.171 | [5] 0.012 | [7] 0.072 | [6] 0.043 | [9] -0.06 | [10] 0.113
active: [2] -0.518

ACTR3B (UniProt Q9P1U1)
inactive: [1] -0.033 | [3] 0.073 | [7] -0.078 | [9] -0.012 | [10] 0.145

BRD3 (UniProt Q15059)
inactive: [1] -0.282 | [2] -0.072 | [3] 0.061 | [4] -0.021 | [5] 0.071 | [7] 0.128 | [6] 0.059 | [9] -0.163 | [10] -0.024

ATXN3 isoform 1 (UniProt P54252)
Chain of UniProt P54252 (P54252 whole entry, looked up): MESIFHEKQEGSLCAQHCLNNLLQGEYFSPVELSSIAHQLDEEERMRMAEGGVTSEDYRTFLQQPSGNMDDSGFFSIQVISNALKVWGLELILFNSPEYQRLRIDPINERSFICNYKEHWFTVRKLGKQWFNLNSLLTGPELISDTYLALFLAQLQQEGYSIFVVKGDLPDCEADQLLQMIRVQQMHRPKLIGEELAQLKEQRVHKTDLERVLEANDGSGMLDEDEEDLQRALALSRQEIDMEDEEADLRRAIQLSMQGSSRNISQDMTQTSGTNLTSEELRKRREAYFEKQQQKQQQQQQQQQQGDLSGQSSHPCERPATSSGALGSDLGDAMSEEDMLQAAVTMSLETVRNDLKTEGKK
inactive: [1] 0.082 | [2] 0.107 | [3] 0.038 | [4] -0.042 | [5] 0.082 | [7] -0.038 | [6] -0.115 | [9] -0.073 | [10] -0.002

ADD2 isoform 9 (UniProt P35612)
inactive: [5] -0.025 | [7] 0.203

AASDH (UniProt Q4L235)
inactive: [1] 0.113 | [8] 0.037 | [3] 0.048 | [5] 0.158 | [7] 0.003 | [9] -0.058 | [10] 0.034

AP2S1 (UniProt M0QZ21)
inactive: [9] -0.625 | [10] 0.21

ARL4A (UniProt P40617)
inactive: [2] 0.009 | [4] 0.35 | [5] -0.053 | [6] 0.047
